{
  "source": "PubChem BioAssay",
  "key": {"[1]": {"assay": "hESC survival regulators, cell-based (AID 493140; call rule not given here;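 further: cells exposed to compounds for four days before counting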)", "details": "human embryonic stem cell survival screen; stronger effect = higher value"}, "[2]": {"assay": "liver-stage malaria parasite growth inhibition, primary screen, cell-based, HepG2, luciferase luminescence, HepG2 viability (AID 624349);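 further: 100% = mean of DMSO negative control wells on the same plate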", "details": "P. berghei liver stage in HepG2, luciferase luminescence, concentration not given here; parasite load remaining: stronger effect = lower value; viability: measured here: HepG2 viability without parasites"}, "[3]": {"assay": "sensitizers of A549 cells to miR-34 induction, primary screen, imaging, A549 dox-inducible miR-34, nuclei and caspase counts (AID 1347080;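 active means compounds whose cell count with miR-34 switched on is under 0.7 times the count with it off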)", "details": "A549 miR-34 inducible, Hoechst nuclei count, 48 h"}, "[4]": {"assay": "survival rescue of mitochondrial mutant cells in low glucose, primary screen, MELAS cybrids, Rieske KO mouse fibroblasts, CellTiter-Glo (AID 1508586;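 active means mean z-score across replicates of 1.96 or higher in either the MELAS or the Rieske mutant cell line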;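 further: z relative to plate mean and SD of compound and empty wells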)"}},
  "note": "“And” between values parts separate entries of the source, which are not always exact repeats. Identical values can stand only once. The source made the active and inactive calls. Unless noted, no stated cut-off is given here; in the data, active means parasite load remaining mostly below about 12% (no sharp cut-off); inactive means mostly above about 10%.",
  "data": [
    {"smiles": "c1ccc(CNc2ncnc3nc[nH]c23)cc1", "values": [
      {"measurement": "survival", "setting": "[1]", "result": "39 (inactive)"},
      {"measurement": "parasite load remaining", "setting": "[2]", "result": "31% (inactive) and 123% (inactive)"},
      {"measurement": "viability", "setting": "[2]", "result": "49.8% and 87.6%"},
      {"measurement": "fold change", "setting": "[3]; stronger effect = lower value, cell number ratio, induced over uninduced", "result": "1.05 (inactive)"},
      {"measurement": "fold change", "setting": "[3]; measured here: relative caspase fold change +Dox/-Dox", "result": 1.32},
      {"measurement": "cell count", "setting": "[3]; measured here: total cells with miR-34 induction, stronger effect = lower value", "result": 8060},
      {"measurement": "cell count", "setting": "[3]; measured here: total cells without miR-34 induction", "result": 7640},
      {"measurement": "z-score", "setting": "[4]; MELAS cybrid survival, CellTiter-Glo 48 h, stronger effect = higher value", "result": "2.23 (active)"},
      {"measurement": "z-score", "setting": "[4]; Rieske KO mouse fibroblast survival, CellTiter-Glo 72 h", "result": 0.15}
    ]}
  ]
}
